Reference: PubChem BioAssay AID618 (Sanford-Burnham Center for Chemical Genomics, 2007)
The whole screen tested about 87,000 compounds, of which about 540 (0.62%) were called active. The rule behind the calls is not given here. The entries come from a sample that favours actives as a whole. Results with a measured potency or affinity are listed apart.

Assay: inhibitors of MT1-MMP promoter transcription, cell-based, luciferase reporter, luminescence (AID 618);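 note: actives suppress MT1-MMP promoter-driven transcription so potencies describe inhibitors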
Details: MT1-MMP promoter luciferase reporter cells

SMILES	outcome
Cc1cc(NC(=O)CSc2nc(C(C)C)nc3sc4c(c23)CCCC4)no1	inactive
O=C1CCC(=O)N1CCCCCc1nc(-c2ccccc2)no1	inactive
CC(C)c1ccc2oc(-c3cc(N)ccc3O)nc2c1	inactive
CCCCc1ccc(-c2ccc(Br)cc2)nc1	inactive
COC(=O)C1=C(C)NC(C)=C(C(=O)OC)C1c1ccc2ccccc2n1	inactive
CCN(CC)c1ccc2cc(C(=O)Nc3ccc(-n4cnnn4)c(OC)c3)c(=O)oc2c1	inactive
Cc1cc(C)c2c(N)c(C(=O)NC3CC3)sc2n1	inactive
COc1ccc(NS(=O)(=O)c2cc(OC)ccc2NC(=O)c2cc(C)oc2C)cc1	active
c1ccc(-c2ccc(-c3cn4c(n3)CCC4)cc2)cc1	inactive
Cc1c(C(=O)N2CCOCC2)[nH]c2c1C(=O)CC(c1ccccc1Cl)C2 (stereo not drawn)	inactive
Cc1oc(C)c(C(=O)Nc2ccc(CC(=O)O)cc2)c1C(=O)Nc1ccc(CC(=O)O)cc1	inactive
CCCCCOc1ccc(Br)cc1/C(C)=N/NC1=NCCN1	active
O=C(OCn1ncc(Br)c(Br)c1=O)c1ccccc1Cl	inactive
COc1ccc(C2=NOC(C(=O)NCc3cccs3)C2)cc1OC (stereo not drawn)	active
O=C(CSc1nc2ccccc2s1)CSc1nc2ccccc2s1	inactive
Cc1ccc(NC(=O)c2noc3c2CCCCC3)cc1C	inactive
COc1ccc(C(=O)N2CCN(C(=O)c3cc(OC)c(OC)c(OC)c3)CC2)cc1	inactive
CN1CCC(C2(O)c3ccccc3CSc3sccc32)CC1 (stereo not drawn)	inactive
Oc1ccccc1-c1cc(-c2ccc3c(c2)OCCO3)n[nH]1	active
CC(=O)Nc1cc2nn(-c3ccccc3)nc2cc1Cl	inactive
CCOC(=O)N1CCN(C(=O)c2ccccc2-c2ccccc2)CC1	active
COCCCN1C(=O)C(=O)/C(=C(/O)c2ccc(OC(C)C)cc2)C1c1ccncc1 (stereo not drawn)	inactive
Cc1ccc2cc(CN(CC3CCCO3)S(=O)(=O)c3c(C)ccc4nsnc34)c(=O)[nH]c2c1 (stereo not drawn)	inactive
COc1cc(/C=N/O)ccc1OCc1ccc(C(=O)O)cc1	active

SMILES	outcome
COc1ccc(-c2cc3nc(C)c(CCC(=O)NC(C)CCc4ccco4)c(C)n3n2)c(OC)c1 (stereo not drawn)	inactive
CCOc1ccc(CCNC(=O)C(O)c2ccccc2)cc1 (stereo not drawn)	inactive
COc1ccc(OC)c2sc(NC(=O)c3ccc(Br)s3)nc12	inactive
COC(=O)C12CC3CC(C1)CC(n1cnc(Cl)n1)(C3)C2	inactive
CCCOC(=O)c1[nH]c2c(c1C)C(=O)CC(c1cccs1)C2 (stereo not drawn)	active
Cc1cc(NC(=O)CS(=O)(=O)c2cn(Cc3ccc(F)cc3)c3ccccc23)no1	inactive
COc1ccc2nc(NC(=O)c3cc(C)oc3C)sc2c1	inactive
CCOC(=O)CCSc1nc(C)c2cc(C)c(C)cc2n1	inactive
CCC(C)OC(=O)c1[nH]c2c(c1C)C(=O)CC(c1ccc(N(C)C)cc1)C2 (stereo not drawn)	inactive
CCN(CC)S(=O)(=O)c1ccc(C2CNC(=O)C2)cc1 (stereo not drawn)	inactive
Cc1ccc(S(=O)(=O)N(C)Cc2ccc(-c3nnc4n3CCC4)cc2)cc1	inactive
Cc1ccc(NC(=O)c2noc3c2CCCCC3)cc1	inactive
Cc1ccc(S(=O)(=O)NCCC(=O)Nc2nnc(C)s2)cc1	inactive
O=C1NC2(CCOc3ccccc32)C(=O)N1CC(=O)N(Cc1ccccc1)C1CCS(=O)(=O)C1 (stereo not drawn)	inactive
Cc1ccc(C(=O)c2c(C)oc3c2C(=O)C(=O)c2ccccc2-3)cc1	inactive
Cc1nnc2n(C3CCCCC3)c(=O)c3c4c(sc3n12)CCC4	inactive
O=C(O)c1cccc(-c2nnn(Cc3ccccc3)n2)c1	inactive
CC1=NC(=O)C(N=Nc2cccc(O)c2)N1c1ccccc1 (stereo not drawn)	inactive
CCC(CC)C(=O)NCCc1cc2c(C)ccc(C)c2[nH]c1=O	inactive
CCCN(CCC)S(=O)(=O)c1ccc(NS(=O)(=O)c2ccc(F)cc2)cc1	inactive
CCN(CCNC(=O)CC1Oc2ccccc2NC1=O)c1ccccc1 (stereo not drawn)	inactive
COc1ccc(S(=O)(=O)N[C@@H](Cc2ccccc2)C(=O)N2CC[C@@]3(O)CCCC[C@H]3C2)cc1	inactive
CCCCCSc1nc2c(cnn2-c2ccccc2)c(=O)[nH]1	inactive
COC(=O)[C@@H]1C[C@H]2CC[C@H](O)C[C@H]2N1Cc1ccc(-c2ccccc2)cc1	active

SMILES	outcome
CCn1cnc2c1c(=O)n(Cc1csc(-c3ccccc3)n1)c(=O)n2Cc1ccccc1	inactive
C/C(N)=C(/C#N)C(=O)COC(=O)COc1ccc(Cl)cc1	inactive
Cc1c(C(=O)OC2CCCC2)[nH]c2c1C(=O)CC(c1ccco1)C2 (stereo not drawn)	active
CO/N=C/C(=N\Nc1ccc(C)cc1)C(=O)c1ccc(OC)cc1	inactive
CCOC(=O)C1=NN(c2ccc(OC)cc2)C(c2ccccc2)CC1=O (stereo not drawn)	inactive
OC(COc1ccccc1)CSc1ncn[nH]1 (stereo not drawn)	inactive
COC(=O)c1ccc(Cn2nc(C(F)(F)F)cc2C)cc1	inactive
Cc1cc(C(=O)NCCN2CCN(c3cccc(Cl)c3)CC2)n(-c2ccccc2)n1	active
Cc1nc(-c2ccc(NC(=O)c3cccs3)cc2)cs1	active
Cc1cc(C)n2nc(S(=O)(=O)NC3CCCCC3)nc2n1	inactive
c1ccc(CCNc2nc3ccccc3s2)cc1	inactive
O=C(NC(NC1CCS(=O)(=O)C1)C(=O)c1ccccc1)c1ccc(Cl)cc1 (stereo not drawn)	inactive
Cc1cc(-c2csc(N)n2)c(C)n1C	inactive
Cc1ccc(NC(=O)C2CCN(C(=O)NC3CCCCC3)CC2)cc1	inactive
OC(CN1C2=NCCN2c2ccccc21)c1ccc(Br)cc1 (stereo not drawn)	inactive
CCOC(=O)c1cnc(SCC(=O)c2ccc(C)cc2)nc1N	inactive
CCN1CCN(/C=N/c2nc(C)cs2)CC1	inactive
CCCC/C(O)=C1\C(=O)CC(C)(C)CC1=Nc1ccccc1OC	inactive
O=C(Nc1ccc(S(=O)(=O)N2CCOCC2)cc1)c1cccs1	inactive
CCC(=O)Nc1ccc2c(c1)C(=O)N(C1CCCCC1)C2=O	inactive
CCOC(=O)c1cnn(CCOC(=O)Cc2cccs2)c1NC(=O)Cc1cccs1	inactive
CC1CN(Cc2nc3c(c(=O)[nH]c(=O)n3C)n2CC(N)=O)CC(C)O1 (stereo not drawn)	inactive
COc1ccc(-c2nc(-c3cccs3)c(-c3cccs3)[nH]2)cc1O	inactive
O=C(Cn1nnc(-c2ccc(Cl)cc2)n1)NC1CCN(Cc2ccccc2)CC1	inactive

SMILES	outcome
Cc1ccc(S(=O)(=O)NCc2cccnc2)s1	inactive
CCOC(=O)CN(C(=O)Cn1nnc2ccccc21)C(C(=O)NCCOC)c1ccccc1C (stereo not drawn)	inactive
Cc1ccc2nc(-c3ccccn3)oc2c1	inactive
COc1ccc(C2C(C#N)=C(N)N3C(=C2C#N)Sc2ccccc23)cc1 (stereo not drawn)	inactive
CCCCOc1ccc(Br)cc1/C(C)=N/NC1=NCCN1	inactive
CSc1ccccc1N=CC1=C(O)CC(C)(C)CC1=O	inactive
Nc1ccc2oc(-c3cccs3)nc2c1	inactive
Cc1cc(/C=N/n2cnnc2)c(C)n1-c1ccc(OCc2ccccc2F)cc1	inactive
Cc1cc(NCCCn2ccnc2)n2ncc(-c3ccccc3)c2n1	active
CCC(=O)c1ccc(OCCSc2ncccn2)cc1	inactive
Cc1ccc(C)c(-c2nc3cc(N)ccc3o2)c1	inactive
COc1ccc(-c2nc(C#N)c(N3CCOCC3)o2)cc1OC	inactive
CCc1ccc(-c2ccc(C(=O)O)cc2)nc1	inactive
O=C(NCCOc1ccccc1)c1ccc2c(c1)OCO2	active
O=c1[nH]c(=O)n([C@H]2C[C@H](O)[C@@H](CO)O2)cc1F	active
Cc1noc(C)c1CSc1nnc2n(-c3ccccc3)c(=O)c3ccccc3n12	inactive
CC(=O)c1c(C)[nH]c(C(=O)Nc2ccc(C)cn2)c1C	active
COc1ccc(-c2noc(CCC(=O)NCCCN3CCC(Cc4ccccc4)CC3)n2)cc1	inactive
Cc1cc(C)n(-c2ccc3cccc(NS(C)(=O)=O)c3n2)n1	inactive
c1ccc(C2=Nc3ccccc3OC2)cc1	inactive
CCCC1=NCCn2cccc21	inactive
Cc1c(C(=O)OCC2CCCO2)[nH]c2c1C(=O)CC(c1ccco1)C2 (stereo not drawn)	inactive
O=C(Nc1ccccc1)c1cc2ccccc2o1	inactive
Cc1nn(C)c(C)c1S(=O)(=O)N1CCC(C(=O)NCC2COc3ccccc3O2)CC1 (stereo not drawn)	inactive

SMILES	outcome
CCOC(=O)CCc1c(C)n(CC)c2cc(-c3ccccc3OC)nn2c1=O	inactive
CCC1CCCCN1C(=O)Cn1c(C(=O)OC)cc2ccsc21 (stereo not drawn)	inactive
O=C(Nc1nc2c(s1)CCCC2)c1ccc(Br)o1	inactive
Cc1cc(C)n(-c2nc3c(c(=O)[nH]c(=O)n3C)n2CCc2ccccc2)n1	inactive
CCCOc1ccc(-c2nnc(-c3ccco3)o2)cc1	inactive
c1ccc(-c2cc(-c3nc(-c4ccccn4)no3)c3ccccc3n2)cc1	inactive
CC(=O)N(/N=C1\Sc2ccccc2C1=O)c1ccccc1C	inactive
NC(=O)c1ccccc1N/C=C/C(=O)c1ccc(F)cc1	inactive
COc1ccc(NS(=O)(=O)c2ccc(N)c(C(=O)O)c2)cc1	inactive
Cc1cccc(NC(=O)COC(=O)CNC(=O)C2CCCCC2)c1	inactive
CCOc1ccccc1N(C(=O)CNS(=O)(=O)c1ccccc1)C(CC)C(=O)NCc1ccco1 (stereo not drawn)	inactive
O=C(CN1CC(c2ccccc2)CC1=O)OCc1ccccc1F (stereo not drawn)	inactive
COC(=O)c1sc(NC(=O)COc2ccc(OC)cc2)nc1C	inactive
C=CCc1c(C)c(C#N)c2nc3ccccc3n2c1N1CCN(C)CC1	inactive
O=c1oc2ccccc2n1CCCOc1ccccc1	inactive
O=C(Nc1ccon1)c1cc2c(s1)CCCCCC2	inactive
C=CCn1c(COc2cccc3ccc(C)nc23)nnc1SCC(=O)O	inactive
Clc1ccc(-c2nc(N3CCCCC3)nc3ccccc23)cc1	inactive
CCOC(=O)c1sc2nc3c(cc2c1N)COC(C)(CC)C3 (stereo not drawn)	inactive
O=C(CSc1nnc(COc2ccc(Cl)cc2)o1)N1c2ccccc2CCc2ccccc21	active
CCOC(=O)c1[nH]c2ccc(F)cc2c1NC(=O)C1=COCCO1	inactive
O=C(OC1CCOC1=O)c1ccc(-c2nc3ccccc3s2)s1 (stereo not drawn)	inactive
